Measured values taken from PubChem BioAssay AID1159580 (chemical genetic matrix, 2015).
Out of some 5,500 compounds screened, about 2,000 (36%) were called active. About 18% were inconclusive and are not listed. Cut-off read from the data, not from the text of the source: active = normalized growth mostly below about 0.91 (no sharp cut-off); inconclusive = no clear call, values can overlap the other calls; inactive = mostly above about 0.92. The list shows a part of the results.

Assay: chemical genetic growth profiling, strain panel (AID 1159580);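 note: tested at 20 µM; growth read once vehicle control cultures reached saturation at 30 °C; 1 = growth at the plate median or of vehicle wells; lower values mean less growth of the strain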
Conditions: growth OD

Measured: normalized growth

CCCc1cc(=O)[nH]c(=S)[nH]1
inactive: S. cerevisiae deletion strains, locus YJR075W, strain HOC1, active compounds read low 1.02 | S. cerevisiae deletion strains, locus YKL009W, strain mrt4, active compounds read low 0.994 | S. cerevisiae deletion strains, locus YKL068W, active compounds read low 1 | S. cerevisiae deletion strains, locus YKL085W, strain MDH1 (second series), active compounds read low 1 | S. cerevisiae deletion strains, locus YKL085W, strain MDH1, active compounds read low 1 | S. cerevisiae deletion strains, locus YKL160W, strain elf1, active compounds read low 1.03 | S. cerevisiae deletion strains, locus YKL190W, strain CNB1, active compounds read low 1 | S. cerevisiae deletion strains, locus YKR001C, strain vps1, active compounds read low 1 | S. cerevisiae deletion strains, locus YKR026C, strain gcn3, active compounds read low 1.01 | S. cerevisiae deletion strains, locus YKR091W, strain srl3, active compounds read low 1.01 | S. cerevisiae deletion strains, locus YLL001W, strain dnm1, active compounds read low 1.01 | S. cerevisiae deletion strains, locus YLL026W, active compounds read low 1.02 | S. cerevisiae deletion strains, locus YLL041C, strain sdh2, active compounds read low 1.03 | S. cerevisiae deletion strains, locus YLR027C, strain aat2, active compounds read low 1.01 | S. cerevisiae deletion strains, locus YLR039C, strain RIC1, active compounds read low 1.03 | S. cerevisiae deletion strains, locus YLR058C, strain SHM2, active compounds read low 1.02 | S. cerevisiae deletion strains, locus YLR102C, strain apc9, active compounds read low 0.992 | S. cerevisiae deletion strains, locus YLR113W, strain HOG1, active compounds read low 0.989 | S. cerevisiae deletion strains, locus YLR221C, strain rsa3, active compounds read low 1.02 | S. cerevisiae deletion strains, locus YLR258W, strain gsy2, active compounds read low 1.01 | S. cerevisiae deletion strains, locus YLR262C, strain YPT6 (second series), active compounds read low 1.02 | S. cerevisiae deletion strains, locus YLR262C, strain YPT6, active compounds read low 1.04 | S. cerevisiae deletion strains, locus YLR268W, strain sec22, active compounds read low 1.01 | S. cerevisiae deletion strains, locus YLR320W, strain mms22, active compounds read low 1.03 | S. cerevisiae deletion strains, locus YLR330W, strain CHS5, active compounds read low 1.02 | S. cerevisiae deletion strains, locus YLR342W, strain FKS1 (second series), active compounds read low 1 | S. cerevisiae deletion strains, locus YLR342W, strain FKS1, active compounds read low 1.03 | S. cerevisiae deletion strains, locus YLR357W, strain rsc2, active compounds read low 1.05 | S. cerevisiae deletion strains, locus YLR370C, strain arc18, active compounds read low 1.01 | S. cerevisiae deletion strains, locus YLR371W, strain rom2, active compounds read low 0.994 | S. cerevisiae deletion strains, locus YLR384C, strain iki3, active compounds read low 1.03 | S. cerevisiae deletion strains, locus YLR418C, strain cdc73, active compounds read low 1 | S. cerevisiae deletion strains, locus YML016C, strain PPZ1, active compounds read low 1.01 | S. cerevisiae deletion strains, locus YML032C, strain rad52, active compounds read low 0.989 | S. cerevisiae deletion strains, locus YML120C, strain ndi1, active compounds read low 1 | S. cerevisiae deletion strains, locus YML124C, strain tub3, active compounds read low 0.996 | S. cerevisiae deletion strains, locus YMR058W, strain fet3, active compounds read low 1 | S. cerevisiae deletion strains, locus YMR078C, strain ctf18, active compounds read low 1 | S. cerevisiae deletion strains, locus YMR125W, strain sto1, active compounds read low 1.03 | S. cerevisiae deletion strains, locus YMR129W, active compounds read low 1.02 | S. cerevisiae deletion strains, locus YMR205C, strain PFK2, active compounds read low 1.03 | S. cerevisiae deletion strains, locus YMR223W, strain ubp8, active compounds read low 0.974 | S. cerevisiae deletion strains, locus YMR231W, strain pep5, active compounds read low 1.02 | S. cerevisiae deletion strains, locus YMR263W, strain SAP30, active compounds read low 1.02 | S. cerevisiae deletion strains, locus YMR307W, strain GAS1, active compounds read low 1.07 | S. cerevisiae deletion strains, locus YNL067W, strain RPL9B, active compounds read low 1.02 | S. cerevisiae deletion strains, locus YNL071W, strain lat1, active compounds read low 1 | S. cerevisiae deletion strains, locus YNL128W, strain TEP1, active compounds read low 1.02 | S. cerevisiae deletion strains, locus YNL153C, strain GIM3, active compounds read low 1.02 | S. cerevisiae deletion strains, locus YNL183C, strain NPR1, active compounds read low 0.966 | S. cerevisiae deletion strains, locus YNL209W, strain ssb2, active compounds read low 1.02 | S. cerevisiae deletion strains, locus YNL233W, strain BNI4, active compounds read low 1.02 | S. cerevisiae deletion strains, locus YNL248C, strain rpa49, active compounds read low 1.03 | S. cerevisiae deletion strains, locus YNL250W, strain rad50, active compounds read low 0.994 | S. cerevisiae deletion strains, locus YNL271C, strain bni1, active compounds read low 1 | S. cerevisiae deletion strains, locus YNL298W, strain CLA4, active compounds read low 1.01 | S. cerevisiae deletion strains, locus YNL307C, strain MCK1, active compounds read low 0.998 | S. cerevisiae deletion strains, locus YNL322C, strain KRE1 (second series), active compounds read low 1.02 | S. cerevisiae deletion strains, locus YNL322C, strain KRE1, active compounds read low 1.01 | S. cerevisiae deletion strains, locus YNR049C, strain mso1, active compounds read low 1.01 | S. cerevisiae deletion strains, locus YNR052C, strain pop2, active compounds read low 0.991 | S. cerevisiae deletion strains, locus YOL006C, strain TOP1, active compounds read low 1.04 | S. cerevisiae deletion strains, locus YOL012C, strain htz1 0.884 | S. cerevisiae deletion strains, locus YOL147C, strain pex11, active compounds read low 0.996 | S. cerevisiae deletion strains, locus YOR001W, strain rrp6, active compounds read low 1.02 | S. cerevisiae deletion strains, locus YOR061W, strain CKA2, active compounds read low 1.01 | S. cerevisiae deletion strains, locus YOR069W, strain VPS5, active compounds read low 0.999 | S. cerevisiae deletion strains, locus YOR070C, strain gyp1, active compounds read low 1.02 | S. cerevisiae deletion strains, locus YOR080W, strain dia2, active compounds read low 1.03 | S. cerevisiae deletion strains, locus YOR083W, strain WHI5, active compounds read low 0.996 | S. cerevisiae deletion strains, locus YOR106W, strain vam3, active compounds read low 1.02 | S. cerevisiae deletion strains, locus YOR136W, strain idh2, active compounds read low 0.979 | S. cerevisiae deletion strains, locus YOR144C, strain elg1, active compounds read low 0.999 | S. cerevisiae deletion strains, locus YOR184W, strain ser1, active compounds read low 0.98 | S. cerevisiae deletion strains, locus YOR231W, strain MKK1, active compounds read low 0.993 | S. cerevisiae deletion strains, locus YOR265W, strain rbl2, active compounds read low 1.01 | S. cerevisiae deletion strains, locus YOR270C, strain vph1, active compounds read low 1.1 | S. cerevisiae deletion strains, locus YOR290C, strain snf2, active compounds read low 1.03 | S. cerevisiae deletion strains, locus YOR316C, strain cot1, active compounds read low 0.993 | S. cerevisiae deletion strains, locus YPL051W, strain arl3, active compounds read low 1.02 | S. cerevisiae deletion strains, locus YPL055C, strain LGE1, active compounds read low 1.03 | S. cerevisiae deletion strains, locus YPL078C, strain atp4, active compounds read low 1.02 | S. cerevisiae deletion strains, locus YPL106C, strain sse1, active compounds read low 1.04 | S. cerevisiae deletion strains, locus YPL240C, strain hsp82, active compounds read low 1.01 | S. cerevisiae deletion strains, locus YPL256C, strain CLN2, active compounds read low 1.02 | S. cerevisiae deletion strains, locus YPR119W, strain clb2, active compounds read low 0.99 | S. cerevisiae deletion strains, locus YPR141C, strain kar3, active compounds read low 0.992 | S. cerevisiae deletion strains, locus YPR163C, strain tif3, active compounds read low 0.992 | S. cerevisiae deletion strains, locus YPR167C, strain met16, active compounds read low 0.983 | S. cerevisiae deletion strains, strain wtn01, active compounds read low 0.997 | S. cerevisiae strains, strain wild type, active compounds read low 1.01
